Whole data set: some 33,000 sequences, median “e-score” near -0.05, cut for the highest 2% near 0.38. For the sample, the highest values were picked, then their nearest neighbours and some sequences at random.
molecular target: T1, SIX1-Q177R homeodomain (human, UniProt Q15475 108-198, Q177R); experiment: universal protein binding microarray; Universal all-10-mer PBM (8x60K, AMADID 030236), 300 nM GST-tagged protein, Alexa Fluor 488 anti-GST; buffer, salt, pH and temperature not stated (as in Berger); high values mean tight binding; settings: protein: ivt; tags: N-terminal GST; dsDNA, one strand shown
T1 sequence: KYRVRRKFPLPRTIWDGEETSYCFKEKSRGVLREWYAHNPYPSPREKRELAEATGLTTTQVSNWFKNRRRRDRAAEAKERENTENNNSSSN
In short: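 Binding of GST-tagged homeodomains is given as 8-mer E-scores from the Universal PBM Analysis Suite. The proteins were produced by in vitro transcription/translation, quantified by anti-GST western blot against a recombinant GST standard curve, and applied in duplicate at 300 nM final concentration to universal 'all 10-mer' protein binding microarrays (8×60K format).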

Point of comparison: CCACACCA, binding signal 0.393 ± 0.0307 E-score. Against it:
- CGAACGGA — lower, 0.21 ± 0.0321 E-score
- ACCCAGTA — lower, 0.175 ± 0.0267 E-score
- GAGTTAAC — lower, 0.171 ± 0.00701 E-score
- GTGTTTGA — lower, 0.35 ± 0.00533 E-score
- GTGTTATA — within error, 0.432 ± 0.0299 E-score
- GTGTGAAC — within error, 0.362 ± 0.00749 E-score
- GGGTTATA — lower, 0.2303 ± 0.000672 E-score
- GTGTTTTA — within error, 0.361 ± 0.026 E-score
- CTGTTACA — lower, 0.238 ± 0.0173 E-score
- ATGTTACA — lower, 0.177 ± 0.00778 E-score
- GTGTTAAC — within error, 0.415 ± 0.0316 E-score
- GTGTTAGA — within error, 0.41 ± 0.0163 E-score
- GTGTTACA — higher, 0.4422 ± 0.00139 E-score
- ACCTAACA — lower, 0.203 ± 0.0209 E-score
- ACAAGGGT — lower, 0.21 ± 0.00286 E-score
- AAGAGTGT — within error, 0.363 ± 0.0349 E-score
- CCGACGCC — lower, 0.154 ± 0.0342 E-score
- AGGGAGTG — lower, 0.163 ± 0.00586 E-score
- CACTAACC — lower, 0.17 ± 0.00501 E-score
- AGGGCGTG — lower, 0.169 ± 0.0301 E-score
- CTCCGACA — lower, 0.175 ± 0.075 E-score
- ACCTGCCT — lower, 0.198 ± 0.0238 E-score
- CACCTTAG — lower, 0.286 ± 0.00858 E-score
- CGCGGGTA — lower, 0.273 ± 0.00467 E-score
- CGGTGCGA — lower, 0.155 ± 0.0742 E-score
- TGGAAACA — lower, 0.223 ± 0.0152 E-score
- GTGTTAAA — within error, 0.403 ± 0.0279 E-score
- GGGTTAAA — lower, 0.214 ± 0.0192 E-score
- GTGTTTAA — within error, 0.375 ± 0.015 E-score
- ACGGGGTC — lower, 0.214 ± 0.0134 E-score
- ACCCCCAA — lower, 0.312 ± 0.0125 E-score
- GCACCCAC — lower, 0.194 ± 0.0207 E-score
- ACACCCAG — higher, 0.4602 ± 0.00339 E-score
- AACCCCAT — lower, 0.169 ± 0.00626 E-score
- ACACCCAC — higher, 0.4683 ± 0.00307 E-score
- ACCCCCAC — lower, 0.282 ± 0.0258 E-score
- ACCCCCAG — lower, 0.23 ± 0.0356 E-score
- AAACCCAG — lower, 0.219 ± 0.0117 E-score
- ACCCCCAT — lower, 0.272 ± 0.0289 E-score
- ACACCCAA — higher, 0.4542 ± 0.000742 E-score
- ACACCCAT — higher, 0.458 ± 0.00543 E-score
- GCACCCAA — lower, 0.154 ± 0.0464 E-score
- ACCAACGC — lower, 0.246 ± 0.0108 E-score
- TATCAACA — lower, 0.288 ± 0.0159 E-score
- ACCCCGAC — lower, 0.265 ± 0.018 E-score
- CTCGATCC — lower, 0.201 ± 0.00608 E-score
- GGTGCTTA — lower, 0.234 ± 0.00599 E-score
- CGGTGACA — lower, 0.248 ± 0.0377 E-score
- CAAACCCC — lower, 0.197 ± 0.0505 E-score
- CACTGTGA — lower, 0.177 ± 0.00305 E-score
- CAGCCGAC — lower, 0.196 ± 0.0242 E-score
- GCACACGC — lower, 0.256 ± 0.0166 E-score
- TCACACCA — higher, 0.434 ± 0.00571 E-score
- CCACACCG — within error, 0.363 ± 0.0269 E-score
- TCACACGA — lower, 0.226 ± 0.00234 E-score
- GCACACCA — within error, 0.401 ± 0.0217 E-score
- GCACACGA — lower, 0.214 ± 0.0114 E-score
- ACACACCA — within error, 0.415 ± 0.0235 E-score
- ACACACGA — lower, 0.251 ± 0.0465 E-score
- ACACACAA — lower, 0.244 ± 0.0667 E-score
- CCACACGA — lower, 0.234 ± 0.0111 E-score
- TCACAACA — lower, 0.195 ± 0.0326 E-score
- ATCCCCTG — lower, 0.156 ± 0.0119 E-score
- ACTATACG — lower, 0.178 ± 0.015 E-score
- CACTCTGA — lower, 0.239 ± 0.0406 E-score
- CACCTTGC — lower, 0.258 ± 0.0162 E-score
- TGTTGAAA — lower, 0.219 ± 0.0411 E-score
- AGTGATAC — lower, 0.265 ± 0.0283 E-score
- CGTATACA — lower, 0.241 ± 0.0194 E-score
- GCGGTACA — lower, 0.305 ± 0.00496 E-score
- ACACTAAA — lower, 0.345 ± 0.0117 E-score
- ACACTAGC — within error, 0.364 ± 0.0183 E-score
- ACACTAGA — lower, 0.318 ± 0.0323 E-score
- ACCCTAGG — lower, 0.1523 ± 0.00136 E-score
- ACACTAGG — within error, 0.381 ± 0.0153 E-score
- ACACTAGT — within error, 0.389 ± 0.00685 E-score
- GGATCAGA — lower, 0.17 ± 0.0215 E-score
- CCCTGCAG — lower, 0.185 ± 0.0216 E-score
- CTCTTACA — lower, 0.183 ± 0.018 E-score
- ATGGGATC — lower, 0.185 ± 0.00496 E-score
- CCGAACAC — within error, 0.4236 ± 0.00158 E-score
- GCGAACCC — lower, 0.174 ± 0.0509 E-score
- CCGAATAC — lower, 0.163 ± 0.00356 E-score
- ACGAACAC — within error, 0.3992 ± 0.00182 E-score
- ACGAGCAC — lower, 0.226 E-score
- CCGAACCC — lower, 0.186 ± 0.0116 E-score
- GCGAACAC — within error, 0.4086 ± 0.0011 E-score
- ACCCTAAC — lower, 0.154 ± 0.00793 E-score
- ACCCACAG — lower, 0.217 ± 0.00978 E-score
- CACCAGGA — lower, 0.25 ± 0.00664 E-score
- GTACCTAC — lower, 0.152 ± 0.0312 E-score
- CTCCGTTC — lower, 0.182 ± 0.0356 E-score
- CCCAAACG — lower, 0.169 ± 0.00462 E-score
- ACAGGGTG — lower, 0.222 ± 0.00416 E-score
- AACACGAC — within error, 0.373 ± 0.0147 E-score
- AACACCAA — higher, 0.46725 ± 0.00029 E-score
- AACACGAA — lower, 0.305 ± 0.0107 E-score
- TACACGAA — within error, 0.3773 ± 0.000856 E-score
- TACACCAA — higher, 0.4751 ± 0.00401 E-score
- AGCACCAC — lower, 0.272 ± 0.00962 E-score
- TGCACCAA — lower, 0.211 ± 0.0149 E-score
- AGCACCAT — lower, 0.16 ± 0.0114 E-score
- AACACCAT — higher, 0.457 ± 0.0053 E-score
- AGCACCAA — lower, 0.196 ± 0.00899 E-score
- AACACCAC — higher, 0.4833 ± 0.00244 E-score
- GTCCGACA — lower, 0.217 ± 0.042 E-score
- GTAAGCAC — lower, 0.189 ± 0.00735 E-score
- CCTCCTAA — lower, 0.197 ± 0.00216 E-score
- GACGGTGC — lower, 0.175 ± 0.00182 E-score
- CACTGCAC — lower, 0.223 ± 0.0117 E-score
- ACCCTCGG — lower, 0.2 ± 0.0194 E-score
- GATACCAA — lower, 0.263 ± 0.0211 E-score
- GGCACCAC — lower, 0.215 ± 0.0174 E-score
- GACCACAC — lower, 0.269 ± 0.0108 E-score
- GACACCAC — higher, 0.489 ± 0.00507 E-score
- GACACCAA — higher, 0.475 ± 0.00758 E-score
- GACACAAA — lower, 0.224 ± 0.11 E-score
- CCCCTCGA — lower, 0.23 ± 0.0411 E-score
- GGCGGGTA — lower, 0.214 ± 0.0165 E-score
- CCGGGTAC — lower, 0.294 ± 0.0102 E-score
- AACGGGTG — lower, 0.314 ± 0.00327 E-score
- ACCCGGTG — lower, 0.3599 ± 0.0016 E-score
- CTACTCCC — lower, 0.228 ± 0.0226 E-score
- CACGGCCG — lower, 0.188 ± 0.00306 E-score
- GGGTATCA — within error, 0.3904 ± 0.00193 E-score
- CAGTATCA — lower, 0.2 ± 0.0287 E-score
- CGGTATCA — lower, 0.312 ± 0.00867 E-score
- GTGTATTA — within error, 0.401 ± 0.0189 E-score
- GGGTATGA — lower, 0.186 ± 0.0167 E-score
- GAGTATCA — lower, 0.228 ± 0.0455 E-score
- GGGTATTA — lower, 0.161 ± 0.054 E-score
- AGGTATCA — within error, 0.324 ± 0.0386 E-score
- GTGTATCA — within error, 0.392 ± 0.0104 E-score
- GTGTATAA — within error, 0.376 ± 0.0114 E-score
- GTGTATGA — within error, 0.412 ± 0.0071 E-score
- CCCTCGGA — lower, 0.19 ± 0.012 E-score
- CCGAGTCA — lower, 0.157 ± 0.00701 E-score
- AACAGTGT — lower, 0.323 ± 0.0244 E-score
- GACGCCCC — lower, 0.182 ± 0.00373 E-score
- GAGTAACA — lower, 0.24 ± 0.0048 E-score
- ACGCTACA — lower, 0.161 ± 0.0151 E-score
- CCAACACA — lower, 0.163 ± 0.0809 E-score
- CCAACACG — within error, 0.377 ± 0.0116 E-score
- GCAACACC — higher, 0.4669 ± 0.000587 E-score
- CCAACACC — higher, 0.47 ± 0.00509 E-score
- ACAACACG — within error, 0.358 ± 0.0104 E-score
- GCAACCCC — lower, 0.184 ± 0.013 E-score
- ACAACACC — higher, 0.455 ± 0.00357 E-score
- ACAACACT — lower, 0.35 ± 0.00607 E-score
- ACAACACA — lower, 0.232 ± 0.0598 E-score
- GCTGGGTA — lower, 0.227 ± 0.00462 E-score
- ACTCGGCA — lower, 0.161 ± 0.0126 E-score
- CACCTTCC — lower, 0.307 ± 0.017 E-score
- CACTAGGG — lower, 0.201 ± 0.0297 E-score
- GAGTGTAA — within error, 0.42 ± 0.0292 E-score
- TAGTGTAA — within error, 0.408 ± 0.0318 E-score
- TAGTGTGA — lower, 0.258 ± 0.0135 E-score
- GGGAGTAA — lower, 0.225 ± 0.0261 E-score
- AAGTGTGA — lower, 0.188 ± 0.0231 E-score
- TAGAGTAA — lower, 0.199 ± 0.00264 E-score
- CAGTGTGA — lower, 0.306 ± 0.0246 E-score
- CAGTGTAA — within error, 0.42 ± 0.0273 E-score
- AAGTGTAT — within error, 0.317 ± 0.0537 E-score
- AAGTGTAA — within error, 0.4 ± 0.0567 E-score
- CAGGGTAA — lower, 0.21 ± 0.00942 E-score
- CACGAAAA — lower, 0.157 ± 0.0159 E-score
- GGGAGTTA — lower, 0.2077 ± 0.00099 E-score
- TCGGCACA — lower, 0.217 ± 0.0118 E-score
- CACCGCCA — lower, 0.291 ± 0.0119 E-score
- AGTCGGTG — lower, 0.297 ± 0.0328 E-score
- TGCGTACA — lower, 0.18 ± 0.00951 E-score
- ATAATACA — lower, 0.166 ± 0.023 E-score
